Results on 32 compounds are retold here after PubChem BioAssay (Tox21).

Test [1] can be described thus: qHTS assay to identify small molecule antagonists of the glucocorticoid receptor (GR) signaling pathway - cell viability counter screen (AID 720693). Note: nearly all actives have a fitted effect of over 55% in size. A general note: Quantitative high-throughput screening tests each substance at several concentrations.
Test [2] in a line: qHTS assay for identifying genotoxic compounds that show differential cytotoxicity against isogenic chicken DT40 cell lines with known DNA damage response pathways - wild type cell line (AID 743012). Note: nearly all actives have a fitted effect of over 60% in size. Note: potency is the fitted concentration of half-maximal effect. In short, it runs like this:
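Wild type DT40, 300 cells/well, ~0.5 h settle at 37 C/5% CO2; compounds in DMSO added by pintool; 40 h at 37 C/5% CO2; CellTiter-Glo, 30 min RT; luminescence.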

A short description of test [3]: qHTS assay for identifying genotoxic compounds that show differential cytotoxicity against isogenic chicken DT40 cell lines with known DNA damage response pathways - Rev3 mutant cell line (AID 743014). Note: nearly all actives have a fitted effect of over 55% in size. Note: potency is the fitted concentration of half-maximal effect.
Test [4] is described as follows: qHTS assay to identify small molecule antagonists of the androgen receptor (AR) signaling pathway - cell viability counter screen (AID 743033; note: nearly all actives have a fitted effect of over 45% in size).
Test [5] addresses Androgen receptor (Homo sapiens) (UniProt P10275). The test can be described thus: qHTS assay to identify small molecule antagonists of the androgen receptor (AR) signaling pathway (AID 743035; active = well fitted inhibition curve with a large enough effect in the signal ratio in the repeat runs, not every such curve was filed as active; the % refers to the signal ratio). In short, it runs like this:
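Fluorescence from a beta-lactamase FRET substrate (LiveBLAzer B/G, 2 h, room temperature) measured inhibition of R1881-stimulated signaling in GeneBLAzer AR-UAS-bla HEK293 cells exposed to compound for 16 h at 37C.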

For test [6] the target is unchanged. The test can be described thus: qHTS assay to identify small molecule agonists of the androgen receptor (AR) signaling pathway (AID 743036; active = well fitted activation curve with a large enough effect in the signal ratio in the repeat runs, with a control signal flat, not every such curve was filed as active; the % refers to the signal ratio). The gist of the method: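 HEK293 cells stably carrying a UAS-driven beta-lactamase reporter (GeneBLAzer AR-UAS-bla-GripTite) were plated at 2,000 cells/well, rested 4 h at 37C, then exposed to compounds in DMSO for 16 h. LiveBLAzer B/G FRET substrate was added for 2 h at room temperature; fluorescence read.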

Test [7] has the same target. The test can be described thus: qHTS assay to identify small molecule agonists of the androgen receptor (AR) signaling pathway using the MDA cell line (AID 743040; note: nearly all actives have a fitted effect of over 20% in size). The gist of the method:
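Cells plated, 5 h at 37C/0% CO2; compound or DMSO pinned; 16 h at 37C; ONE-Glo added; luminescence measured after 30 min at room temperature. Reporter line: MDA-kb2 with MMTV-luciferase responsive to AR and GR.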

Test [8] in a line: qHTS assay to identify small molecule antagonists of the androgen receptor (AR) signaling pathway using the MDA cell line - cell viability counter screen (AID 743041; note: nearly all actives have a fitted effect of over 45% in size). In short, it runs like this: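 Cells were plated at 3,000 per well and left 5 h. Compounds in DMSO were then pinned in, followed by R1881. After 16 h at 37C, CellTiter-Fluor fluorescence gave viability.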
The target in test [9] is Androgen receptor (Homo sapiens) (UniProt P10275). The test is described as follows: qHTS assay to identify small molecule antagonists of the androgen receptor (AR) signaling pathway using the MDA cell line (AID 743042; note: nearly all actives have a fitted effect of over 55% in size). The gist of the method:
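Antagonist mode: compounds plus R1881 agonist added to MDA-kb2 AR-luc cells, incubated 16 h at 37C. Luciferase reporter luminescence quantified, with multiplexed CellTiter-Fluor readout for cell viability.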

Test [10] in a line: qHTS assay for identifying genotoxic compounds that show differential cytotoxicity against isogenic chicken DT40 cell lines with known DNA damage response pathways - Rad54/Ku70 mutant cell line (AID 743015). Note: nearly all actives have a fitted effect of over 60% in size. Note: potency is the fitted concentration of half-maximal effect.

Inconclusive results are not listed. Active and inactive are the calls of the source. Unless noted, calls come from the whole dose curve; as a rule, active = well fitted curve in the direction sought with a large enough effect in the repeat runs; inconclusive = weak or mixed curves; inactive = no such curve, though single readings can be large; an effect the other way counts as inactive or inconclusive.

Androgen receptor (Homo sapiens), sequence (P10275 whole entry, looked up): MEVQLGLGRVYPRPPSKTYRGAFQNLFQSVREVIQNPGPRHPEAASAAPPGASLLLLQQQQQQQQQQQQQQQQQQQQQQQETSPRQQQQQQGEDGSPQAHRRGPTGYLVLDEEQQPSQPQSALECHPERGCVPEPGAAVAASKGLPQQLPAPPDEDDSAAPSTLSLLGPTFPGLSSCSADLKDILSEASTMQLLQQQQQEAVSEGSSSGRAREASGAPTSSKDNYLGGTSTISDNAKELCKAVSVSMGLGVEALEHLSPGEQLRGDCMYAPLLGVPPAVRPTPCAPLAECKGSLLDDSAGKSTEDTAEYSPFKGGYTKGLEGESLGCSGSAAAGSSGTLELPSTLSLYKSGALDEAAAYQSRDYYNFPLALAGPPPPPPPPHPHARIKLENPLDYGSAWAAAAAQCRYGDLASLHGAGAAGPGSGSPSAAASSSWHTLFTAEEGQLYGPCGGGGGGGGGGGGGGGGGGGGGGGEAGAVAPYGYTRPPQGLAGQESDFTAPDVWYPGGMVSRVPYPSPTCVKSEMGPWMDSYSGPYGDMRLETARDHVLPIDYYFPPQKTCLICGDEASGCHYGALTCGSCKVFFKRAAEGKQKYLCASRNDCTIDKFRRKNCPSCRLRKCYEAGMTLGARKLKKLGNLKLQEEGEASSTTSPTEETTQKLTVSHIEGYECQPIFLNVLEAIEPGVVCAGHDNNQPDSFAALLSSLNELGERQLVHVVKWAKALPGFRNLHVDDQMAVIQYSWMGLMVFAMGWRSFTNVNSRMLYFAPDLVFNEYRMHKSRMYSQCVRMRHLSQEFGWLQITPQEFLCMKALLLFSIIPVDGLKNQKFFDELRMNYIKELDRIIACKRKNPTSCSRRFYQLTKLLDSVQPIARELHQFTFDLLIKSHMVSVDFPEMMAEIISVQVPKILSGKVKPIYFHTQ

For the compound `CC(C)(O)C(=O)c1ccccc1`, the compound was classed as inactive in test [1], in test [5] and in test [6]. The Potency result in test [2], in test [3], in test [4], in test [7], in test [8] and in test [9] was “inactive” each time.
For `NC(=O)Nc1ccccc1`, the result in test [1] was inactive. Further, the Potency entry in [2], in [3], in [10], in test [4] and in test [8] was “inactive” in each case.
In the case of `N#Cc1ccc(C2CCCc3cncn32)cc1` (configuration not stated), the outcome in test [1] was inactive. The Potency result in test [2], in [3], in test [10], in test [4] and in test [8] was “inactive” throughout.
With `Nc1c[n+](N2CCOCC2)no1`, in test [1], the outcome was inactive. Also, the Potency entry in test [2], in test [3], in [10], in test [4] and in test [8] was “inactive” in each case.
`O=C1CCCC(=O)C1`: the call in [1] was inactive. Besides, the Potency result in test [2], in [3], in test [4] and in test [8] was “inactive” in each case.
Regarding `CCOC(=O)CC(C)=O`, in test [1], the compound was classed as inactive. The Potency entry in test [2], in [3], in test [4] and in test [8] was “inactive” throughout.
`O=C1CCCN1C1CCCCC1`: in [1], the result was inactive. Also, the Potency result in test [2], in test [3], in test [10], in test [4] and in test [8] was “inactive” in each case.
In the case of `NC(CSCC(=O)O)C(=O)O` (configuration not stated), the call in [1] was inactive. In addition, the Potency result in test [2], in test [3], in [10], in [4] and in test [8] was “inactive” in each case.
For the compound `O=C1OC(=O)C2CCCCC12` (configuration not stated), the call in test [1] was inactive. For the same compound, the Potency entry in test [2], in test [3], in [4] and in test [8] was “inactive” in each case.
In the case of `OCCOc1ccc(OCCO)cc1`, the outcome in test [1] was inactive. The Potency entry in test [2], in test [3], in test [4] and in test [8] was “inactive” each time.
Take `CCC=O`: in test [1], the compound was called inactive. In addition, the Potency entry in test [2], in test [3], in test [4] and in test [8] was “inactive” in each case.
On to `Cc1cc2c(cc1S(N)(=O)=O)S(=O)(=O)CCC2`, for which the call in [1] was inactive. The Potency entry in [2], in [3], in test [10] and in test [8] was “inactive” throughout.
`CN(C(=O)c1c(O)c2ccccc2n(C)c1=O)c1ccccc1`: the compound was called inactive in [1]. In addition, the Potency entry in test [2], in test [3], in test [10] and in test [8] was “inactive” throughout.
With `C=C[Si](OC(=C)C)(OC(=C)C)OC(=C)C`, the compound was classed as inactive in test [1]. Moreover, the Potency result in [2], in [3], in [10], in [4] and in [8] was “inactive” throughout.
Consider `NC(=O)c1cn(Cc2c(F)cccc2F)nn1`, for which the compound was called inactive in test [1]. Further, the Potency result in test [2], in [3], in test [4] and in [8] was “inactive” throughout.
For `CCN(CC)CCOCCOC(=O)C1(c2ccccc2)CCCC1`, in test [1], the call was inactive. Besides, the Potency in test [2] was 5.96 µM (active); in test [3] it was 2.11 µM (active); in test [10] it was 5.96 µM (active). The Potency entry in test [4] and in test [8] was “inactive” in each case.
Turning to `COC(=O)CCSCCC(=O)OC`, in test [1], the result was inactive. Further, the Potency result in test [2], in test [3], in test [10], in test [4] and in test [8] was “inactive” each time.
Turning to `CC(=O)c1ccccc1O`, the compound was called inactive in [1]. For the same compound, the Potency entry in test [2], in test [3], in test [10], in test [4] and in test [8] was “inactive” throughout.
Turning to `CC1=CC(C)C(C=O)CC1` (configuration not stated), in test [1], the call was inactive. Further, the Potency entry in test [2], in test [3], in test [10], in test [4] and in test [8] was “inactive” in each case.
As to `CC(C)OC(=O)c1ccccc1`, in [1], the outcome was inactive. Also, the Potency result in test [2], in [3], in test [4] and in test [8] was “inactive” in each case.
Turning to `C[C@H](NC(CCc1ccccc1)C(=O)O)C(=O)N1CCC[C@H]1C(=O)O` (some centres not stated), the compound was called inactive in test [1]. For the same compound, the Potency entry in [2], in test [3], in [10], in [4] and in test [8] was “inactive” in each case.
As to `Nc1ccc(S(=O)(=O)Nc2ccnn2-c2ccccc2)cc1`, the compound was classed as inactive in test [1]. Besides, the Potency entry in test [2], in [3] and in test [4] was “inactive” in each case.
Turning to `FC(F)OC(Cl)C(F)(F)F` (configuration not stated), in [1], the compound was classed as inactive. Also, the Potency result in test [2], in test [3], in test [10], in test [4] and in test [8] was “inactive” each time.
Take `Cc1c(O)cccc1O`: the call in test [1] was inactive. For the same compound, the Potency result in [2], in [3], in [10], in [4] and in [8] was “inactive” in each case.
Turning to `O=C(O)CCCl`, the compound was classed as inactive in test [1]. Moreover, the Potency result in [2], in test [3] and in [4] was “inactive” in each case.
Consider `CC(C[N+](C)(C)C)OC(N)=O` (configuration not stated), for which the outcome in test [1] was inactive. The Potency entry in test [2], in [3], in test [4] and in test [8] was “inactive” in each case.
With `N=C(N)c1ccc(OCCCOc2ccc(C(=N)N)cc2)cc1`, in test [1], the compound was classed as inactive. Moreover, the figures for the Potency in [2], in [3] and in test [10] were 4.22 µM (active), 8.41 µM (active) and 5.96 µM (active), respectively. Also, the Potency result in test [4] and in [8] was “inactive” each time.
As for `CO[Si](CCCOCC1CO1)(OC)OC` (configuration not stated), the compound was classed as inactive in [1]. The Potency entry in [2] and in test [4] was “inactive” throughout. In [3], the Potency was 38.6 µM (active).
As to `ClC(Cl)(Br)Br`, the outcome in test [1], in test [5] and in test [6] was inactive. In addition, the Potency entry in [2], in test [3], in test [4], in [7], in test [8] and in test [9] was “inactive” throughout.
`NS(=O)(=O)c1cc(C(=O)O)cc(N2CCCC2)c1Oc1ccccc1`: the outcome in test [1] was inactive. Further, the Potency entry in test [2], in [3], in [4] and in [8] was “inactive” throughout.
Consider `c1ccc([C@H]2CN3CCSC3=N2)cc1`, for which the result in test [1] was inactive. The Potency result in test [4] and in [8] was “inactive” throughout.
On to `CC(=O)CC(C)(C)C1CCCCC1`, for which the outcome in test [1] was inactive. Besides, the Potency entry in [2], in [10], in test [4] and in [8] was “inactive” throughout.
